The source made the active and inactive calls.

In this experiment the target is Dihydroorotate dehydrogenase (quinone), mitochondrial (Plasmodium falciparum (isolate 3D7)) (UniProt Q08210). Description: PfDHODH enzyme inhibitors, primary screen, biochemical, C-terminal His tag, absorbance 600 nm (AID 1175).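 Note: recombinant parasite enzyme with a five histidine tag at its C terminus; test concentration not given here.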 The conditions noted are these: DCIP absorbance 600 nm, higher = more signal, called active from +8 up or from −8 down.
Sequence of Dihydroorotate dehydrogenase (quinone), mitochondrial (Plasmodium falciparum (isolate 3D7)) (Q08210 whole entry, looked up): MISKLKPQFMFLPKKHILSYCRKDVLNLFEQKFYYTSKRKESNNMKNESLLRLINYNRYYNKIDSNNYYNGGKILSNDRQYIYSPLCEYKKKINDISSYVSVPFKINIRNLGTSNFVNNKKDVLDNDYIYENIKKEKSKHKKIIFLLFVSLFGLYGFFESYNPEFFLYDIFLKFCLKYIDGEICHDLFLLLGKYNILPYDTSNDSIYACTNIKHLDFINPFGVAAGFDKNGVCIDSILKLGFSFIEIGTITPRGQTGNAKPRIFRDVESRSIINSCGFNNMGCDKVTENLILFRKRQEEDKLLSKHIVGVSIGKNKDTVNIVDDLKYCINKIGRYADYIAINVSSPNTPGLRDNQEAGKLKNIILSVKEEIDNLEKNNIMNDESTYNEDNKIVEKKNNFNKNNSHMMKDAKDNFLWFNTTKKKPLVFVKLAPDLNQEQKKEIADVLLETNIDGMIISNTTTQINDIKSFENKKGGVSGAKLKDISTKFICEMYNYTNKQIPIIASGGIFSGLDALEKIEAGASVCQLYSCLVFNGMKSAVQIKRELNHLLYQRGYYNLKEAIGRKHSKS
Consider `CC(=O)NCCCC[C@@H]1NC(=O)[C@@H]2C[C@H](C(=O)NCCCCCNC(=O)CS)[C@H](c3cccc(OCCO)c3)N2C1=O`, for which the composite z-score is -29.3 (active).
Next, `COc1ccccc1CN1C(=O)c2ccccc2[C@@]2(Cc3ccccc3N(CC(C)C)C2=O)[C@@H]1c1ccc(CO)cc1`: -0.359 (inactive); `CC(CO)N1C(=O)[C@@H]2C3C(=O)OCCC/C=C\[C@H]3OC23C=CCN(C(C)(C)C)C(=O)[C@@H]13` (stereo partly specified): -4.03 (inactive).
The same measure for `CC1(C)[C@@H]2CC(C(O)C3C=CC4C(=O)N(Cc5ccccc5)C(=O)C4N3n3cnnc3)=C[C@H]1C2` (stereo partly specified): 0.525 (inactive); for `O=C1C[C@@](C(=O)NC2CC2)(c2ccc([N+](=O)[O-])cc2)[C@@H](c2ccc(CO)cc2I)N1C1CCCCC1`: -0.716 (inactive).
As to `NC(=O)NCC#Cc1ccc2c(c1)[C@]1(C(=O)N2)[C@H](C(=O)Nc2nc3ccccc3s2)[C@H]2C(=O)O[C@H](c3ccccc3)[C@H](c3ccccc3)N2[C@@H]1c1ccccc1OCCO`, the composite z-score was 2.26 (inactive).
Next, `O=C1c2ccccc2[C@](Cc2ccccc2I)(C(=O)NCC(F)(F)F)[C@H](c2ccc(CO)cc2)N1Cc1ccccc1Cl`: -0.246 (inactive).
The same measure for `CCC[C@@H]1C[C@@]1(CCC)[C@@H](NS(=O)(=O)c1cccc2cccnc12)c1ccc(Cl)cc1`: 0.283 (inactive).
`CCCC[C@@H]1C[C@H]1[C@@H](NC(=O)c1ccco1)c1ccc(-c2ccccc2)cc1`: the composite z-score is -3.3 (inactive).
Next, `Cc1ccc(S[C@]2(C(=O)NCCCN(C)C)CC(=O)N(Cc3cc(C(F)(F)F)cc(C(F)(F)F)c3)[C@@H]2c2ccc(CO)cc2)cc1`: -0.132 (inactive).
Next, `C=C[C@@H](COC(=O)OC(C)(C)C)N(Cc1ccc(OC)cc1)S(=O)(=O)c1ccc(Br)cc1`: -0.316 (inactive).
Next, `COCCOC(=O)N1C(=O)[C@@]2(c3cc(C#CCC(C(=O)OC)C(=O)OC)ccc31)[C@H](C(=O)N1CCN(c3ncccn3)CC1)[C@H]1C(=O)O[C@H](c3ccccc3)[C@H](c3ccccc3)N1[C@@H]2c1ccccc1OCCO`: -1.42 (inactive); `CN1C(=O)C2C=CC(C(O)c3ccccc3)N(N(c3ccccc3)c3ccccc3)C2C1=O` (stereo unspecified): 0.0002 (inactive); `COc1ccc([Si](C)(C)[C@H]2[C@H](CC(=O)N3Cc4ccccc4C[C@H]3CO)O[C@@]3(C(=O)N(Cc4cccc(N5CCC5=O)c4)c4ccccc43)[C@@H]2C)cc1`: -2.72 (inactive).
In the case of `C=CCC(OC(C)=O)[C@@H]1[C@@H](N(Cc2ccc(-c3cccc(C(F)(F)F)c3)o2)C(=O)c2ccc(C)cc2)c2cc(OCCCO)ccc2N1C(=O)Cc1ccc2ccccc2c1` (stereo partly specified), the composite z-score was -0.802 (inactive).
As to `Oc1ccc2cc[n+](Cc3sc4ccccc4c3Cl)cc2c1`, the composite z-score is -0.427 (inactive).
The same measure for `COC(=O)C(CC#Cc1ccc2c(c1)[C@]1(C(=O)N2)[C@H](c2ccc(OCCO)cc2)N2[C@H](c3ccccc3)[C@H](c3ccccc3)OC(=O)[C@H]2[C@@H]1C(=O)N1CCc2cc(OC)c(OC)cc2C1)C(=O)OC`: -4.19 (inactive); for `COc1ccc(CCNC(=O)[C@@]2(Sc3ccc(C)cc3)CC(=O)N(C(C)C)[C@@H]2c2ccc(CO)cc2I)cc1`: 0.0834 (inactive).
For the compound `CN(C)CCCC[C@@H]1NC(=O)[C@@H]2C[C@H](C(=O)NCCCCCCN)[C@H](c3cccc(OCCO)c3)N2C1=O`, the composite z-score is -0.981 (inactive).
Take `C=CCN1C(=O)[C@]2(O[C@H](CCn3cc([C@H](O)c4ccccc4)nn3)[C@@H]([Si](C)(C)c3ccc(OC)cc3)[C@@H]2C)c2ccccc21`: the composite z-score is -0.591 (inactive).
Next, `COC(=O)C(CC#Cc1ccc2c(c1)[C@]1(C(=O)N2)[C@H](C(=O)Nc2nc3ccccc3s2)[C@H]2C(=O)O[C@H](c3ccccc3)[C@H](c3ccccc3)N2[C@@H]1c1ccc(O)cc1)C(=O)OC`: -0.72 (inactive).
Next, `COc1cc2c(cc1O)C(c1cccs1)N(C)CC2` (stereo unspecified): -8.08 (active).
As to `C=CC[C@]1(C(=O)NCc2ccccc2)N=C(c2ccc(OCCCO)cc2)O[C@H]1c1ccccc1N=[N+]=[N-]`, the composite z-score is 1.52 (inactive).
Next, `O=C(c1ccccc1)N1Cc2ccccc2C[C@@]2(COC(c3ccc(OCCCO)cc3)=N2)C1=O`: 0.574 (inactive); `C=C[C@H](C)[C@@H](OC(=O)Nc1ccc(OC)cc1)c1ccc(O)c2ccccc12`: -2.51 (inactive); `CCC(CC)C(O)C1C=CC2C(=O)NC(=O)C2N1Nc1ccc(Cl)cc1Cl` (stereo unspecified): 0.925 (inactive).

(Values after PubChem BioAssay.)
